In article PMC5700166:

Target: T1, GST-Nv-NF-kB (Ser allele) (Nematostella vectensis, UniProt A7UNT2 2-411)
T1 sequence: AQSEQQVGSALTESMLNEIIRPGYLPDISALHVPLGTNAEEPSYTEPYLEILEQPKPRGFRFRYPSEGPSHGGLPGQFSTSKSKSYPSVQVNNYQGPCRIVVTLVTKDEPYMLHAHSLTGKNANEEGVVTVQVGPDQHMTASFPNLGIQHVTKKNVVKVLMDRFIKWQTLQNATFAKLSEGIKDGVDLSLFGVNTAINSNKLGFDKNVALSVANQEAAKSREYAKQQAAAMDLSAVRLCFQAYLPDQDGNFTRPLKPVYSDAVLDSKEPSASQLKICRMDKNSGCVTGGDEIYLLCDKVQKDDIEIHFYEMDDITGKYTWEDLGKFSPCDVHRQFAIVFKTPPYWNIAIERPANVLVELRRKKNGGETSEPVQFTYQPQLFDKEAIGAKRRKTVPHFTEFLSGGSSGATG
Assay: protein-binding microarray (PBM); PBM: ~300 nM protein, 6 mM HEPES pH 7.8, 80 mM KCl, 0.5 mM EDTA, 0.5 mM EGTA, 6% glycerol, 35 ng/ul poly-dIdC, 1% milk, 1 h, room temperature; Ap Aiptasia and Nv Nematostella (sea anemones) / Co Capsaspora / Aq Amphimedon (sponge) / Dm Drosophila / Hu human; RHD is the Rel homology domain; high values mean tight binding
Settings: dsDNA, one strand shown

Sequence	binding signal
CCGATTAACATCAGGGACTTTAATGATGTTAATCGGGTCTTGATTCGCTTGACGCTGCTG	6.21 z-score
CCGATTAACATCACAGAAACCCCTGATGTTAATCGGGTCTTGATTCGCTTGACGCTGCTG	4.97 z-score
CCGATTAACATCAGGGAAATTAATGATGTTAATCGGGTCTTGATTCGCTTGACGCTGCTG	6.52 z-score
CCGATTAACATCAAAATAGCCCCTGATGTTAATCGGGTCTTGATTCGCTTGACGCTGCTG	5.05 z-score
CCGATTAACATCAGGGGGTTATATGATGTTAATCGGGTCTTGATTCGCTTGACGCTGCTG	6.26 z-score
CCGATTAACATCAGGATGTCCCCTGATGTTAATCGGGTCTTGATTCGCTTGACGCTGCTG	4.5 z-score
CCGATTAACATCAAATTGGGAAATGATGTTAATCGGGTCTTGATTCGCTTGACGCTGCTG	2.19 z-score
CCGATTAACATCATAAAAAAAAATGATGTTAATCGGGTCTTGATTCGCTTGACGCTGCTG	1.09 z-score
CCGATTAACATCAGGGGGAACAATGATGTTAATCGGGTCTTGATTCGCTTGACGCTGCTG	6.27 z-score
CCGATTAACATCACACTCCCCCCTGATGTTAATCGGGTCTTGATTCGCTTGACGCTGCTG	4.56 z-score
CCGATTAACATCACGCATCCCCCTGATGTTAATCGGGTCTTGATTCGCTTGACGCTGCTG	6.09 z-score
CCGATTAACATCAGAAATTACCCTGATGTTAATCGGGTCTTGATTCGCTTGACGCTGCTG	5.41 z-score
CCGATTAACATCACCGAACCCCCTGATGTTAATCGGGTCTTGATTCGCTTGACGCTGCTG	5.24 z-score
CCGATTAACATCAGGGAAAGGGATGATGTTAATCGGGTCTTGATTCGCTTGACGCTGCTG	3.11 z-score
CCGATTAACATCACATACCTACCTGATGTTAATCGGGTCTTGATTCGCTTGACGCTGCTG	1.21 z-score
CCGATTAACATCACTAAACCCCCTGATGTTAATCGGGTCTTGATTCGCTTGACGCTGCTG	6.49 z-score
CCGATTAACATCAGAGATCCCCCTGATGTTAATCGGGTCTTGATTCGCTTGACGCTGCTG	6.44 z-score
CCGATTAACATCAGAAAGTTCCCTGATGTTAATCGGGTCTTGATTCGCTTGACGCTGCTG	3.65 z-score
CCGATTAACATCAGGGAAACTTATGATGTTAATCGGGTCTTGATTCGCTTGACGCTGCTG	6.07 z-score
CCGATTAACATCAAAAAATCACCTGATGTTAATCGGGTCTTGATTCGCTTGACGCTGCTG	5.57 z-score

Sequence	binding signal
CCGATTAACATCAAAGAGTCCCCTGATGTTAATCGGGTCTTGATTCGCTTGACGCTGCTG	6.03 z-score
CCGATTAACATCAAGGGGGGACTTGATGTTAATCGGGTCTTGATTCGCTTGACGCTGCTG	4.99 z-score
CCGATTAACATCAAAAGCCCCCTTGATGTTAATCGGGTCTTGATTCGCTTGACGCTGCTG	5.65 z-score
CCGATTAACATCAAAAATGCCCCTGATGTTAATCGGGTCTTGATTCGCTTGACGCTGCTG	6.13 z-score
CCGATTAACATCAGGAGACCCCCTGATGTTAATCGGGTCTTGATTCGCTTGACGCTGCTG	2.64 z-score
CCGATTAACATCAGGGGGTTGCATGATGTTAATCGGGTCTTGATTCGCTTGACGCTGCTG	4.66 z-score
CCGATTAACATCAGGAGTCCCCCTGATGTTAATCGGGTCTTGATTCGCTTGACGCTGCTG	5.14 z-score
CCGATTAACATCACGAAAACCCCTGATGTTAATCGGGTCTTGATTCGCTTGACGCTGCTG	5.71 z-score
CCGATTAACATCAAAAACCACCCTGATGTTAATCGGGTCTTGATTCGCTTGACGCTGCTG	4.22 z-score
CCGATTAACATCACTAATCCCCCTGATGTTAATCGGGTCTTGATTCGCTTGACGCTGCTG	6.57 z-score
CCGATTAACATCAATACCCCCCCTGATGTTAATCGGGTCTTGATTCGCTTGACGCTGCTG	4.49 z-score
CCGATTAACATCAAAATTCCCGATGATGTTAATCGGGTCTTGATTCGCTTGACGCTGCTG	4.77 z-score
CCGATTAACATCAAGGGGGGTTATGATGTTAATCGGGTCTTGATTCGCTTGACGCTGCTG	5.24 z-score
CCGATTAACATCAGGGGGTTAAATGATGTTAATCGGGTCTTGATTCGCTTGACGCTGCTG	4.45 z-score
CCGATTAACATCATTTTACCTTGTGATGTTAATCGGGTCTTGATTCGCTTGACGCTGCTG	3.39 z-score
CCGATTAACATCAAATGTGGGAATGATGTTAATCGGGTCTTGATTCGCTTGACGCTGCTG	1.31 z-score
CCGATTAACATCAAGGGGGGGAATGATGTTAATCGGGTCTTGATTCGCTTGACGCTGCTG	6 z-score
CCGATTAACATCAACAACCCCCCTGATGTTAATCGGGTCTTGATTCGCTTGACGCTGCTG	5.06 z-score
CCGATTAACATCACGGAAAAACCTGATGTTAATCGGGTCTTGATTCGCTTGACGCTGCTG	1.31 z-score
CCGATTAACATCAGATCCCCCCCTGATGTTAATCGGGTCTTGATTCGCTTGACGCTGCTG	5.97 z-score
